# Bioassay records: PubChem, National Center for Advancing Translational Sciences (NCATS)
# Rows were chosen to be rich in hits. Some 7.3% of all compounds tested hit in one or more screens of this group.
# AmpC detergent = qHTS Inhibitors of AmpC Beta-Lactamase (assay with detergent) | AmpC hydrolysis of nitrocefin, absorbance 480 nm, 0.01% Triton | Potency, µM (highest dose often 114 µM), hits mostly inhibitors | 370,000 tested, 0.041% active | AID 485294, 2010; also: nearly all actives have a fitted effect of over 25% in size
# Target sequence (P00811 whole entry, looked up): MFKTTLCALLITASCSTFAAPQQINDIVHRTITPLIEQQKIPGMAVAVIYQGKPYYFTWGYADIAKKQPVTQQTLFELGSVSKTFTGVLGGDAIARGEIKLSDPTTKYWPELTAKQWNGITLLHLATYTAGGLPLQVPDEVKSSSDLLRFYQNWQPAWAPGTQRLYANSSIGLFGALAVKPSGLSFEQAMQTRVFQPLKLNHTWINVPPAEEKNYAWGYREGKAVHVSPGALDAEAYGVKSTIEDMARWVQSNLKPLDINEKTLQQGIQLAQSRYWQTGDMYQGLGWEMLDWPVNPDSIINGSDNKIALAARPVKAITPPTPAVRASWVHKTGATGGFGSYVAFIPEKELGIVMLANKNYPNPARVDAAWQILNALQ
#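 20 mM phosphate pH 7.0 + 0.01% (detergent screen) or 0.0001% Triton X-100; 5.3 nM AmpC reagent; cpd preinc 15 min RT; nitrocefin (800 uM stock) to start; A480 q20 s × 4 min; Activity was normalised to no-enzyme and no-compound control wells.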
# HCMV inh = qHTS Assay for inhibitors of the human cytomegalovirus (HCMV); 410,000 tested, 4.5% active; activity change, negative = inhibition, % at 57.5 µM; HFF cells, HCMV-luciferase reporter, 72 h; hits give low values; in the data active = activity change below about -60%; inconclusive = no clear call, values can overlap the other calls; inactive = above about -39%
#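 Steps: HFFs plated, 16 h 37C; compounds added; HCMV-luciferase added to MOI 1 PFU/cell; 72 h 37C; OneGlo reagent, 5 min room temperature; luminescence read, normalized to controls.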
# FMDV antiviral = High Throughput Screening for Foot and Mouth Disease Virus Antivirals; FMDV antiviral cell-based qHTS; Potency, µM (titrated, usually from 57.9 µM), hits mostly inhibitors; 410,000 tested, 1.2% active; calls by dose curve; tested in HEK293T cells; also: read-out not given here; nearly all actives have a fitted effect of over 45% in size
# AmpC no deterg = qHTS Inhibitors of AmpC Beta-Lactamase (assay without detergent); AmpC nitrocefin hydrolysis, absorbance 480 nm, 0.0001% Triton; 330,000 tested, 0.52% active; Potency, µM (top dose mostly 57.1 µM), actives largely listed as inhibitors; also: nearly all actives have a fitted effect of over 20% in size
#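 AmpC (5.3 nM in the dispensed reagent) in 20 mM phosphate pH 7.0 with 0.01% (detergent screen) or 0.0001% Triton X-100 was preincubated with compounds for 15 min at room temperature. Nitrocefin was then added from an 800 uM solution, and hydrolysis was followed at 480 nm.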
# HCV inhibitor = qHTS Assay for Inhibitors of Hepatitis C Virus (HCV). Huh7.5.1 HCVcc-Cre infection, luciferase reporter, 44 h. 340,000 tested, 3.4% active. Potency, µM (titrated, usually from 41.8 µM), most hits filed as inhibitors
#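 Infectious HCV cell culture screen: compound-treated cells (1,000/well, pre-plated 4 h) are infected with HCVcc-Cre at roughly 0.5 moi and grown 44 h. Infection is quantified by luciferase signal after 15 min substrate incubation at room temperature.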
# Hits are given with their value; – = inactive; ? = inconclusive; · = no result shown. Unless noted, calls follow the shape of the dose curve; as a rule, active = well fitted curve in the direction sought with a large enough effect; inconclusive = small, poorly fitted or top-dose-only effect, or another doubt; inactive = no such curve, though single readings can be large; an effect the other way counts as inactive or inconclusive.
SMILES,AmpC detergent,HCMV inh,FMDV antiviral,AmpC no deterg,HCV inhibitor
Cc1cc(C)n(-c2ccc(C(=O)Nc3cccc(S(=O)(=O)N4CCCC4)c3)cc2)n1,–,-72,–,–,?
O=C(CN1CCN(C2CCCCC2)CC1)Nc1ccc(Br)cc1,–,–,–,–,10µM
O=C(Nc1cccc(Cl)c1)c1c(NC(=O)C(F)(F)F)sc2c1CCCC2,–,-105.5,?,·,·
O=C(Nc1cccc(C(F)(F)F)c1)Nc1ccc(N2CCCC2)c(S(=O)(=O)Nc2ccccc2Cl)c1,–,-100,–,–,2.2µM
COc1cccc(-c2sc3ccc(OC)cc3c2-c2ccc(C(N)=O)cc2)c1,–,–,–,–,2.5µM
O=S(Cc1ccc(Br)cc1)Cc1nnc(SCc2ccc(Br)cc2)n1-c1ccccc1 (stereo not drawn),–,-80,16µM,–,5µM
CCOC(=O)c1c(NC(=O)CN2CCCc3ccccc32)sc(C)c1C,–,–,–,–,3.2µM
O=C(Cc1csc(Nc2nc(=S)[nH]c3ccccc23)n1)NCCCN1CCN(c2ccccc2F)CC1,–,-98,–,–,4µM
COc1ccc(NC(=O)CCn2cnnn2)cc1,–,–,–,·,·
CC(O)(c1cccc(F)c1)c1nc(-c2ccc3ccccc3c2)cs1 (stereo not drawn),·,–,–,·,·
CC(C)Oc1ccc(CCN)cc1Cl,–,–,–,–,–
Cc1ccc(NC(=O)CCc2ccccc2)cc1S(=O)(=O)N1CCOCC1,·,–,–,–,?
CC1CCN(S(=O)(=O)c2cc(C(=O)NC3(C)CCS(=O)(=O)C3)ccc2Br)CC1 (stereo not drawn),–,-61,–,–,–
CC(=O)Nc1cc(NC(C)=O)cc(C(=O)OCC(=O)N(c2ccccc2)C2CCS(=O)(=O)C2)c1 (stereo not drawn),–,–,–,–,–
Cc1ccccc1OCCCSc1nc2ccccc2[nH]1,–,-70,?,–,?
N#CC12COC3(CCCCC3C1(C#N)C#N)OC2=N (stereo not drawn),–,–,28µM,–,–
COc1cccc(NS(=O)(=O)c2ccc3c(c2)N(C(C)=O)CCS3)c1,–,?,–,–,–
Oc1ccc(-c2nc(-c3ccccc3)c(-c3ccc(Br)cc3)[nH]2)cc1,–,-63,–,·,·
COC(=O)C(CCSC)NC(=O)c1cc2c(n(-c3ccc(Cl)cc3)c1=O)CCCC2=O (stereo not drawn),–,–,–,·,·
CCN1CCN(/C=N/c2nc3c(s2)CCCC3)CC1,–,-69,·,–,?
Cc1cccc(CN2C[C@H](Sc3ccccn3)C[C@H]2C(=O)Nc2ccc3sc(C)nc3c2)c1,·,·,–,·,·
N#Cc1ccc(OCC(=O)N2CCN(S(=O)(=O)c3ccc(Cl)s3)CC2)cc1,–,-61,?,–,?
COc1cc2c(cc1OC)[C@H]1C(=O)c3ccc4c(c3O[C@H]1CO2)C[C@@H](C(C)(C)O)O4,·,–,–,–,?
C=CCn1c(C)nnc1SCC(=O)Nc1oc(C)c2c(C)n[nH]c(=O)c12,–,–,–,–,–
Cc1nn(-c2ccccc2)c2nc(-c3ccncc3)cc(C(=O)NCc3ccco3)c12,–,–,–,–,?
SMILES,AmpC detergent,HCMV inh,FMDV antiviral,AmpC no deterg,HCV inhibitor
COC(=O)c1c(NC(=O)CN2CCCc3ccccc32)sc(C)c1C,–,?,–,–,?
CCc1nc2ccc(Br)cc2c(=O)n1-c1ccccc1C(F)(F)F,·,–,–,·,?
Cc1cccc(C)c1NC(=O)CNC(=O)c1ccc(COc2ccccc2)o1,–,–,–,–,–
CC1CCN(S(=O)(=O)c2cn(CC(=O)N3CCN(c4cccc(C(F)(F)F)c4)CC3)cn2)CC1,–,·,?,–,11µM
Cc1cc(C)c(NC(=O)c2ccc3nccnc3c2)c(C)c1,–,-72,–,–,–
CC[C@@H](C)[C@H](NC(=O)OC(C)(C)C)c1nnc(S(=O)(=O)Cc2cc(C)ccc2C)o1,11µM,–,–,?,–
COc1ccc(-c2nc3c(c(=O)[nH]c(=O)n3Cc3ccccc3)n2CCO)cc1,–,–,–,–,–
O=C(Nc1ccc2c(c1)OCO2)c1cc(C2CCCCN2C(=O)OCCF)on1 (stereo not drawn),·,–,–,·,·
CN1OC(C)(CC(=O)NCc2ccccc2)N=C1c1ccccc1Cl (stereo not drawn),·,–,·,·,·
CNc1snc(C)c1C(=O)OC(C)C(=O)c1ccc(F)cc1 (stereo not drawn),–,-78.7,?,–,11.2µM
COc1ccc(-c2nc3ccccc3n2Cc2ccc(C(C)C)cc2)cc1,–,-73,–,·,·
COc1ccccc1N1CCN(c2cc(C)nc3nncn23)CC1,–,?,–,·,·
COc1ccc(NC(=O)c2c(NC(=O)c3ccc(Br)cc3)sc3c2CCCC3)cc1,–,-62.7,?,·,·
Cc1ccc(-c2cc(C#N)c(=O)n(Cc3c(Cl)cccc3Cl)c2)cc1,–,-62,–,–,–
O=C(NCCC1=CCCCC1)C1CCN(S(=O)(=O)c2cccc(C(F)(F)F)c2)CC1,?,–,?,–,11µM
COc1ccc2c(c1)N(C)/C(=C/c1cccc[n+]1C)S2,–,-99,?,–,3.5µM
Cc1ccc(-c2nc3c(c(=O)[nH]c(=O)n3CC(C)C)n2CC(C)C)cc1[N+](=O)[O-],–,-62.4,–,–,?
COc1cc(O)c(CC=C(C)C)c(O)c1C(=O)CCc1ccc(O)cc1,–,–,–,–,0.71µM
COc1ccc(/C=C/C(=O)Nc2ccc(OC)nc2)cc1,–,–,–,–,–
O=C(c1cccc(Br)c1)N1CCCc2ccccc21,–,–,–,–,–
Cc1ccc(NC(=O)Cn2ncc(Cl)c(Cl)c2=O)cc1S(=O)(=O)N1CCCCC1,–,–,28.2µM,3.98µM,10µM
CCN(CC)CCCNC(=O)CSc1nc(-c2cccs2)cc(C(F)(F)F)n1,–,?,–,–,?
COc1ccc(CN(CC(=O)NCc2ccc(F)cc2)C(=O)c2csnn2)cc1,–,–,–,–,–
CCOC(=O)c1c(NC(=O)c2cc(-c3ccc(Cl)s3)nc3ccccc23)sc(C(N)=O)c1C,?,–,–,–,–
CC(C)NCC(O)Cn1c2c(c3ccccc31)CCc1c-2cnn1-c1ccccc1 (stereo not drawn),–,-103,?,–,?
O=C(c1coc(=O)c(Br)c1)N1CCCc2ccccc21,?,-75,–,–,–
O=C(CCS(=O)(=O)c1ccc(Br)cc1)N1CCN(c2ccc(Cl)cc2)CC1,?,-79,?,–,–
